Measured values from PubChem BioAssay (NCI).
This is part of a sample that, as a whole, favours compounds with a hit. Of some 83,000 tested, about 20% had one in any assay.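 Method: cells in 96-well plates; compound added at one concentration; 48 h incubation; percent growth measured; values under 10 scored active.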 Unmarked numbers belong to inactive results. Calls of active or inactive are those of the source.

Test system: MDA-MB-468 breast
Assay: NCI-60 one-dose screen, 48 h (100 = growth as untreated, 0 = no growth, -100 = all killed)
Conditions: 10 µM unless noted

| SMILES | growth |
| --- | --- |
| c1ccc(-c2nnn(-c3ccccc3)n2)cc1 | 111% |
| C=C(CNCCO)[C@@H]1CC[C@]2(CO)CC[C@]3(C)[C@H](CC[C@@H]4[C@@]5(C)CCC(N)C(C)(C)[C@@H]5CC[C@]43C)[C@@H]12 (some centres undefined) | -40.9% (active) |
| CCCCOc1ccc(/C(C)=N/Nc2cc(C)nc3ccc(Br)cc23)cc1 | 113% |
| CC(=O)Nc1ccccc1-c1nc2ccccc2s1 | 93% |
| CN(C)CCN(Cc1ccccc1)c1ccc2ccccc2n1 | 92.6% |
| CCSc1nc2ccccc2o1 | 111% |
| COc1ncc(F)c(OC)n1 | 98.7% |
| COC(c1ccc2ccccc2c1)C(C)C(F)F (centres undefined) | 99.7% |
| O=C(Nc1cc(Br)ccn1)c1cc2cc(Nc3nc(-c4ccccc4)nc4ccccc34)ccc2oc1=O | 123% |
| C=C(C)[C@@H]1CC[C@]2(C(=O)N3CCN(C)CC3)CC[C@]3(C)[C@H](CC[C@@H]4[C@@]5(C)C/C(=C/c6ccc(C(F)(F)F)cc6)C(=O)C(C)(C)[C@@H]5CC[C@]43C)[C@@H]12 | 107% |
| Cc1nc(C)c(-c2nn3c(-c4cccc(F)c4)nnc3s2)s1 | 89.5% |
| COc1ccc(NC(=O)c2sc3nc(-c4cnccn4)cc(-c4cccs4)c3c2N)cc1 | 89% |
| CCCCCCCn1cc2c(NCCc3ccccc3)ncnc2n1 | 105% |
| C[C@H]1[C@H]2[C@H]3CC[C@@H]4[C@@]5(C)C/C(=C/c6ccco6)C(=O)C(C)(C)[C@@H]5CC[C@@]4(C)[C@]3(C)CC[C@]23CO[C@]1(C)[C@@H](C(=O)/C=C\c1ccco1)C3 | 76.3% |
| COc1ccc(C2=NN(C(C)=O)C(c3cc(OC)c(OC)c(OC)c3)C2)cc1 (centres undefined) | 108% |
| CC[n+]1c(/C=C/C=C2\N(C)c3ccccc3C2(C)C)sc2ccccc21 | -12.3% (active) |
| CC1CCCCN1S(=O)(=O)c1ccc(CN=C=S)cc1 (centres undefined) | 17.4% |
| CCN(CC)c1ccc(C(=O)c2ccc(N(CC)CC)cc2)cc1 | -36% (active) |
| OC1CCN(CCCOc2c3ccccc3nc3c2oc2ccccc23)CC1 | -16.4% (active) |
| O=C1CCC(N2C(=O)c3cccc(NCCCC4CCN(CCNC(=O)c5cc6c(o5)C(=O)c5ccccc5C6=O)CC4)c3C2=O)C(=O)N1 (centres undefined) | -73.9% (active) |
| Cc1ccccc1NC(=O)N/C(N)=N/c1nc(C)c(C)s1 | -7.08% (active) |
| CC(C)(C)NCCC(O)c1cc2c(Cl)cc(Cl)cc2c2cc(C(F)(F)F)ccc12 (centres undefined) | -85.7% (active) |
| O=C1/C(=C\c2ccccn2)c2ccccc2N1c1c(Cl)cccc1Cl | -17.2% (active) |
| Cc1cc(C(=O)Nc2ncc(Cc3cccc(C(F)(F)F)c3)s2)c2ccccc2n1 | 1.69% (active) |
